Data taken from PubChem BioAssay (NCATS).
Records with an inconclusive call do not appear. The source made the active and inactive calls. The call rests on the fitted dose curve; in most records, active means well fitted curve in the direction sought with a large enough effect; inconclusive means small, poorly fitted or top-dose-only effect, or another doubt; inactive means no such curve, though single readings can be large; an effect the other way counts as inactive or inconclusive. Non-standard residues stand in square brackets, D forms with d. Residues, ends and D or L forms follow the SMILES beside them. *: point of attachment. Nva = CCC[C@H](N)C(=O)O; Cbz = O=C(OCc1ccccc1)*

Tests used:
[1] = qHTS of pediatric cancer cell lines to identify multiple opportunities for drug repurposing: Confirmatory screen for U-2 OS cells (AID 1347122); further: nearly all actives have a fitted effect of over 65% in size
In short: (§1)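 Cells (500-1,000/well) in growth media were settled 5 h at 37 degrees C, then given compounds for 48 h. Viability was read as CellTiter-Glo luminescence. Primary runs used MIPE at 11 points (0.78 nM-46 µM) and NPC at 8 points (0.59 nM-46 µM); follow-ups used 11 points.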

[2] = qHTS of pediatric cancer cell lines to identify multiple opportunities for drug repurposing: Confirmatory screen for Rh41 cells (AID 1347123);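 further: 48 h compound exposure; nearly all actives have a fitted effect of over 60% in size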
In short: as §1

[3] = qHTS of pediatric cancer cell lines to identify multiple opportunities for drug repurposing: Confirmatory screen for RD cells (AID 1347124);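 further: cells exposed to compound for 48 h before viability readout; nearly all actives have a fitted effect of over 65% in size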
In short: as §1

[4] = qHTS of pediatric cancer cell lines to identify multiple opportunities for drug repurposing: Confirmatory screen for Rh18 cells (AID 1347125); further: nearly all actives have a fitted effect of over 55% in size
In short: as §1

[5] = qHTS of pediatric cancer cell lines to identify multiple opportunities for drug repurposing: Confirmatory screen for Rh30 cells (AID 1347126); further: nearly all actives have a fitted effect of over 55% in size
In short: as §1

[6] = qHTS of pediatric cancer cell lines to identify multiple opportunities for drug repurposing: Confirmatory screen for Saos-2 cells (AID 1347127); further: nearly all actives have a fitted effect of over 60% in size
In short: as §1

[7] = qHTS of pediatric cancer cell lines to identify multiple opportunities for drug repurposing: Confirmatory screen for OHS-50 cells (AID 1347128);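 further: compound exposure lasted 48 h at 37 degrees C; nearly all actives have a fitted effect of over 55% in size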
In short: as §1

[8] = qHTS of pediatric cancer cell lines to identify multiple opportunities for drug repurposing: Confirmatory screen for SK-N-SH cells (AID 1347129);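 further: cells exposed to compound for 48 h before viability read; nearly all actives have a fitted effect of over 60% in size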
In short: as §1
Potency means the concentration at half of the fitted maximal effect.

Structure (SMILES) | Potency [1] | Potency [2] | Potency [3] | Potency [4] | Potency [5] | Potency [6] | Potency [7] | Potency [8]
O=S(=O)(O)CCSSCCS(=O)(=O)O | inactive | inactive | inactive | inactive | inactive | inactive | inactive | inactive
Oc1ccc(-c2ccc(-c3cc(Nc4cccc(CNC5CC5)c4)n[nH]3)cc2)c(O)c1 | 5220 nM (active) | 3690 nM (active) | 5220 nM (active) | 16500 nM (active) | 5220 nM (active) | 9270 nM (active) | 1470 nM (active) | inactive
CCN(CC)CCNC(=O)c1c(C)[nH]c(C=C2C(=O)Nc3ccc(F)cc32)c1C | 24000 nM (active) | 7590 nM (active) | 15100 nM (active) | 26900 nM (active) | 12000 nM (active) | 26900 nM (active) | 10700 nM (active) | 9590 nM (active)
COc1ccc(C=Cc2cc(OC)c(OC)c(OC)c2)cc1NC(=O)[C@H](N)CO | 117 nM (active) | 104 nM (active) | 131 nM (active) | inactive | 928 nM (active) | 73.7 nM (active) | – | –
Cn1cc(CNCC2CCN(c3ncc(C(=O)NO)cn3)CC2)c2ccccc21 | 208 nM (active) | 32.9 nM (active) | 329 nM (active) | 131 nM (active) | 293 nM (active) | 208 nM (active) | 131 nM (active) | 469 nM (active)
COC(=O)[C@@H]1[C@H]2C[C@@H]3c4[nH]c5ccccc5c4CCN3C[C@@H]2CC[C@@H]1O | inactive | inactive | inactive | inactive | inactive | inactive | inactive | inactive
Oc1cc(-c2nc(-c3ccccc3)[nH]c2-c2ccncc2)ccc1Cl | 18500 nM (active) | 16500 nM (active) | 16500 nM (active) | 18500 nM (active) | 1310 nM (active) | 2610 nM (active) | 18500 nM (active) | –
CC(C)C[C@H](NC(=O)CNC(=O)c1cc(Cl)ccc1Cl)B1OC(=O)CC(CC(=O)O)(C(=O)O)O1 (stereo not given in full) | 827 nM (active) | 233 nM (active) | 414 nM (active) | 369 nM (active) | 2330 nM (active) | 4650 nM (active) | 585 nM (active) | inactive
C[C@@H](Oc1ccc2[nH]nc(C=Cc3cnn(CCO)c3)c2c1)c1c(Cl)cncc1Cl | 2080 nM (active) | 104 nM (active) | 5220 nM (active) | 3690 nM (active) | 4140 nM (active) | 2610 nM (active) | 4140 nM (active) | inactive
N#CNC(=NCCCCCCOc1ccc(Cl)cc1)Nc1ccncc1 | 293 nM (active) | 16.5 nM (active) | 36.9 nM (active) | 46.5 nM (active) | 18.5 nM (active) | 20800 nM (active) | – | –
COC[C@H](NC(=O)c1cnc(C)s1)C(=O)N[C@@H](COC)C(=O)N[C@@H](Cc1ccccc1)C(=O)[C@@]1(C)CO1 | 329 nM (active) | 46.5 nM (active) | 82.7 nM (active) | 208 nM (active) | 737 nM (active) | – | – | –
CC(C)C[C@H](NC(=O)[C@@H](NC(=O)c1cccc(-c2ccccc2)n1)[C@@H](C)O)B(O)O | 36.9 nM (active) | 73.7 nM (active) | 52.2 nM (active) | 82.7 nM (active) | 3290 nM (active) | 414 nM (active) | 131 nM (active) | 59 nM (active)
CC(C)(O)Cn1c(NC(=O)c2ccc(-c3cn[nH]c3)s2)nc2cc(CN3CCOCC3)ccc21 | 1170 nM (active) | 585 nM (active) | 827 nM (active) | 1310 nM (active) | 657 nM (active) | 585 nM (active) | 827 nM (active) | 1320 nM (active)
CC(=O)O[C@H]1C[C@@H]2CC[C@H]3[C@H]4C[C@H]([N+]5(C)CCCCC5)[C@@H](OC(C)=O)[C@@]4(C)CC[C@@H]3[C@@]2(C)C[C@H]1N1CCCCC1 | inactive | 7370 nM (active) | inactive | 10400 nM (active) | 8270 nM (active) | – | 16500 nM (active) | 20900 nM (active)
C[C@@]12C(=O)OC(=O)[C@@]1(C)C1CCC2O1 | 1850 nM (active) | 1850 nM (active) | 4140 nM (active) | 2930 nM (active) | 3290 nM (active) | 2610 nM (active) | 4650 nM (active) | 5900 nM (active)
COc1cccc2c1C(=O)c1c(O)c3c(c(O)c1C2=O)C[C@@](O)(C(=O)CO)C[C@H]3O[C@H]1C[C@H](N)[C@H](O)[C@H](C)O1 | 13100 nM (active) | 928 nM (active) | 5220 nM (active) | 1470 nM (active) | 1170 nM (active) | – | 2610 nM (active) | 590 nM (active)

Structure (SMILES) | Potency [1] | Potency [2] | Potency [3] | Potency [4] | Potency [5] | Potency [6] | Potency [7] | Potency [8]
CC1(C)O[C@@H]2C[C@H]3[C@@H]4CCC5=CC(=O)C=C[C@]5(C)[C@@H]4[C@@H](O)C[C@]3(C)[C@]2(C(=O)CO)O1 | inactive | inactive | inactive | inactive | inactive | inactive | inactive | inactive
Nc1nc2c(c(=O)[nH]1)N(C=O)[C@H](CNc1ccc(C(=O)N[C@@H](CCC(=O)O)C(=O)O)cc1)CN2 | inactive | inactive | inactive | inactive | inactive | inactive | inactive | inactive
COC1=C2C[C@@H](C)C[C@H](OC)[C@@H](O)[C@@H](C)C=C(C)[C@H](OC(N)=O)[C@@H](OC)C=CC=C(C)C(=O)NC(=CC1=O)C2=O | 1040 nM (active) | 2330 nM (active) | 928 nM (active) | 2080 nM (active) | 1310 nM (active) | 928 nM (active) | 4650 nM (active) | 2350 nM (active)
CS(=O)(=O)N1CCc2c(-c3cnc(N)nc3)nc(N3CCOCC3)nc21 | 1850 nM (active) | 1850 nM (active) | 1310 nM (active) | 1850 nM (active) | 1470 nM (active) | 2330 nM (active) | 2930 nM (active) | 2640 nM (active)
CCC[C@@H](C=O)NC(=O)[C@H](CC(C)C)NC(=O)[C@H](CC(C)C)NC(=O)OCc1ccccc1 (Cbz-Leu-Leu-[Nva]-aldehyde) | 2610 nM (active) | 1040 nM (active) | 1310 nM (active) | 3690 nM (active) | 4140 nM (active) | 3290 nM (active) | 2330 nM (active) | 1320 nM (active)
CCS(=O)(=O)Nc1ccc2[nH]c(O)c(C(=Nc3ccc(CN4CCCCC4)cc3)c3ccccc3)c2c1 | 522 nM (active) | 522 nM (active) | 737 nM (active) | 4650 nM (active) | 1650 nM (active) | 737 nM (active) | 5220 nM (active) | 332 nM (active)
COc1ccc(C(C)=O)c(O)c1 | inactive | inactive | inactive | inactive | inactive | – | inactive | inactive
CC(C)N1[N]C(=C2C=c3cc(O)ccc3=N2)c2c(N)ncnc21 | 2330 nM (active) | 522 nM (active) | 11700 nM (active) | 6570 nM (active) | 1650 nM (active) | 10400 nM (active) | 5220 nM (active) | –
O=C(C=CC#Cc1cccc(NS(=O)(=O)c2ccccc2)c1)NO | 928 nM (active) | 1650 nM (active) | 5220 nM (active) | 2330 nM (active) | 5220 nM (active) | 2930 nM (active) | 5850 nM (active) | 4180 nM (active)
CC(=O)NCC(=O)N1[C@H]2CC[C@H]1c1cc(Nc3ncc(C(F)(F)F)c(NC4CCC4)n3)ccc12 | 1850 nM (active) | 1310 nM (active) | 13100 nM (active) | 2930 nM (active) | 3690 nM (active) | 585 nM (active) | 2610 nM (active) | 2090 nM (active)
CC(C(C)N1CC(=O)NC(=O)C1)N1CC(=O)NC(=O)C1 (stereo not given) | inactive | inactive | inactive | inactive | inactive | inactive | inactive | inactive
Nc1ncn([C@@H]2O[C@H](CO)[C@@H](O)[C@@H]2O)c(=O)n1 | 8270 nM (active) | 16500 nM (active) | 20800 nM (active) | 20800 nM (active) | 18500 nM (active) | 20800 nM (active) | 5850 nM (active) | 16600 nM (active)
C[C@H](NCc1ccc2c(c1)nc(NC(=O)c1ccc(-c3cn[nH]c3)s1)n2CCc1ccccc1)C(C)(C)C | 1170 nM (active) | 928 nM (active) | 1170 nM (active) | 3290 nM (active) | 4140 nM (active) | 1470 nM (active) | 1470 nM (active) | 833 nM (active)
CC(C)C[C@@H](C=O)NC(=O)[C@H](CC(C)C)NC(=O)[C@H](CC(C)C)NC(=O)OCc1ccccc1 (Cbz-Leu-Leu-Leu-aldehyde) | 2080 nM (active) | 1170 nM (active) | 657 nM (active) | 1650 nM (active) | 3290 nM (active) | 1470 nM (active) | 928 nM (active) | 833 nM (active)
CN(C)c1ccc(C(=O)NCCCCCCC(=O)NO)cc1 | 1470 nM (active) | 1170 nM (active) | 2330 nM (active) | 1470 nM (active) | 3290 nM (active) | 2930 nM (active) | – | 2350 nM (active)
